Source: PubChem BioAssay
ADAM17 inh: ADAM17 inhibitors, primary screen, biochemical, QFRET. Disintegrin and metalloproteinase domain-containing protein 17 (Homo sapiens), P78536. 370,000 compounds, 0.83% hits. recombinant ADAM17, EDANS/DABCYL FRET peptide cleavage. inhibition, % at 6.95 µM;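 active means inhibition above the mean of compounds lying between control limits plus 3 SD, set per campaign, cut at about 8.5% in these data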
Target sequence (P78536 215-824 limits assumed): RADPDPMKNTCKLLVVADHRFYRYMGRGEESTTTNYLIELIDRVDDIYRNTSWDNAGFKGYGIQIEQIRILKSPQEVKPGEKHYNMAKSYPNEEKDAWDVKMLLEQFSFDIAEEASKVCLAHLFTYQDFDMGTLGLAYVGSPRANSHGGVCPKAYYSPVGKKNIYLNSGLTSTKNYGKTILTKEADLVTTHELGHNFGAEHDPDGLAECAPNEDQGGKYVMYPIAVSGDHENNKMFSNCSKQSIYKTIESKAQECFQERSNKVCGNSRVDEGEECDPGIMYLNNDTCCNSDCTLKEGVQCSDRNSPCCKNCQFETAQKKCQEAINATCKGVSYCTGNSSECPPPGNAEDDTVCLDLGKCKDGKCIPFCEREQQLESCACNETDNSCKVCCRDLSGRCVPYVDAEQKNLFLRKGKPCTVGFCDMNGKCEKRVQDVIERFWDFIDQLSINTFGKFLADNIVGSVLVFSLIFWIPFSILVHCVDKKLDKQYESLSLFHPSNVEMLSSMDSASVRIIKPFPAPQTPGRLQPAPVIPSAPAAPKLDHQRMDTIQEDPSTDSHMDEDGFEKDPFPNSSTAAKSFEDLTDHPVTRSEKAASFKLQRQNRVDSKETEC
ADAM10 inh: human ADAM10 inhibitors, primary screen, biochemical, QFRET, HTS; Disintegrin and metalloproteinase domain-containing protein 10 (Homo sapiens), O14672; recombinant ADAM10, EDANS/DABCYL FRET peptide cleavage, 3 h; inhibition, % at 7 µM; 370,000 compounds, 0.62% hits;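 active means inhibition above a per-campaign cutoff equal to the mean of compounds falling between control-based bounds plus 3 SD, cut at about 20% in these data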
PLCg1 inh: PLC-gamma1 enzyme inhibitors, primary screen, biochemical, fluorescence, purified enzyme | 1-phosphatidylinositol 4,5-bisphosphate phosphodiesterase gamma-1 (Homo sapiens), P19174 | fluorogenic substrate | inhibition, % at 12.2 µM | 370,000 compounds, 0.84% hits
PLCb3 inh: human PLC-beta3 inhibitors, primary screen, biochemical, fluorescence; 1-phosphatidylinositol 4,5-bisphosphate phosphodiesterase beta-3 (Homo sapiens), Q01970; Purified PLC-beta3, fluorogenic substrate; inhibition, % at 12.2 µM; 370,000 compounds, 0.18% hits; in the data active means inhibition above about 11%
proKLK7 act: proKLK7 zymogen activators, primary screen, biochemical, fluorescence intensity; Kallikrein-7 (Homo sapiens), P49862; purified proKLK7, EDANS-DABCYL substrate fluorescence; 100% is mature enzyme control, 0% vehicle; activation, % at 7 µM; 370,000 compounds, 0.9% hits; AID 652039, 2013;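 active means activation above the mean of all tested compounds plus 3 SD, computed per campaign excluding outliers beyond control limits, cut at about 13% in these data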
PLCg1 ctr: PLC-gamma1 enzyme inhibitors, counter-screen for PLC-beta3 inhibitor project, biochemical, fluorescence. inhibition, % at 12.3 µM. purified PLC-gamma1, fluorogenic substrate. shares compounds with PLCg1 inh. 3,300 compounds, 3.1% hits
PLCbeta3 conf: PLC-beta3 inhibitor confirmation, biochemical, fluorescence, purified enzyme | fluorogenic substrate fluorescence | shares compounds with PLCg1 inh | inhibition, % at 12.3 µM | 3,300 compounds, 1% hits | AID 743261, 2014; in the data active means inhibition above about 11%
Large screens that a line does not name were inactive (follow-up assays come after a bar, where shown). Sampled rows, rich in hits. Any-hit rate of the full collection: about 2.9%. Unless noted, no stated cut-off is given here; in the data, active means inhibition above about 9.5%; inactive means the rest.

O=C(NCc1ccco1)C1CCCN(S(=O)(=O)c2ccc(F)cc2)C1 (stereo not given)	none
Cc1ccccc1OCCCCc1c(C)n[nH]c1C	none
COc1ccccc1C(=O)Nc1ccccc1N1CCN(S(C)(=O)=O)CC1	PLCg1 inh 11 | PLCg1 ctr inactive | PLCbeta3 conf inactive
COc1cc(-n2c(C)nc3cc(C(=O)N4CCCCC4)ccc32)cc(OC)c1OC	none
O=C(OCC#CCSc1nnc(-c2ccc(F)cc2)o1)c1ccc(F)cc1	PLCg1 inh 10 (no result: proKLK7 act) | PLCg1 ctr inactive | PLCbeta3 conf inactive
O=Cc1c(-c2ccc(F)cc2)nc2ccccn12	PLCg1 inh 11 | PLCg1 ctr inactive | PLCbeta3 conf inactive
COc1cc(-c2nc3n(n2)C(c2ccc(F)cc2)C2=C(CCCC2=O)N3)cc(OC)c1OC (stereo not given)	none
O=C(NCCc1ccccc1)C1CCN(S(=O)(=O)c2cccc3nonc23)CC1	PLCg1 inh 11 | PLCg1 ctr inactive | PLCbeta3 conf inactive
Fc1cc(F)cc(NC(=S)NN2CCOCC2)c1	PLCg1 inh 11 | PLCg1 ctr inactive | PLCbeta3 conf inactive
COc1ccc(CNC(=O)COc2cc3c(c4oc(=O)cc(C)c24)CCC(C)(C)O3)cc1	none
O=C(Cn1c(=O)c2cccn2c2cccnc21)NCCCN1CCN(c2ccccc2)CC1	none (no result: proKLK7 act)
O=C(NNC(=O)c1cc(-c2ccccc2)nc2ccccc12)c1csc(N2CCOCC2)n1	none
O=C(Cn1nc(-c2ccccc2)c2ccccc2c1=O)Nc1ccc(F)cc1	none
O=S1(=O)c2ccc(Br)cc2OC[C@@H](Cc2ccccc2)N1Cc1cn(CC2CCCCC2)nn1	PLCg1 inh 10 | PLCg1 ctr inactive | PLCbeta3 conf inactive
CN1C2=N[C@H](c3cccc(C(F)(F)F)c3)CC(=O)N2/C(=C\c2ccccc2)[C@H]1c1ccccc1	none (no result: proKLK7 act)
C=CCSc1nc2c(c(C3CC=CCC3)c1C#N)CCC2 (stereo not given)	none
CCc1cccc2c1NC1(CCCC1)CC2C (stereo not given)	PLCg1 inh 10 | PLCg1 ctr inactive | PLCbeta3 conf inactive
CC(=O)N1CCC(N(C(=O)Nc2ccc(C)c(C)c2)C2CCCC2)CC1	PLCb3 inh 12 | PLCg1 ctr inactive | PLCbeta3 conf inactive
Cc1ccc(NS(=O)(=O)c2c(F)cc(F)c(Cl)c2F)cc1S(=O)(=O)N1CCOCC1	PLCg1 inh 9.8 | PLCg1 ctr inactive | PLCbeta3 conf inactive
CCOC(=O)C(NC(=O)c1ccccc1)(N1CCOCC1)C(F)(F)F (stereo not given)	PLCg1 inh 10 | PLCg1 ctr inactive | PLCbeta3 conf inactive
COc1ccc(C2C(C#N)=C(N)OC3=C2C(=O)CC(C)(C)C3)c([N+](=O)[O-])c1OC (stereo not given)	none
Cc1ccc2nsnc2c1S(=O)(=O)N1CCN(CCc2ccccc2)CC1	PLCg1 inh 14 | PLCg1 ctr inactive | PLCbeta3 conf inactive
CSc1cccc(NC(=S)N(CCCN2CCCC2)Cc2cccs2)c1	PLCg1 inh 13 | PLCg1 ctr inactive | PLCbeta3 conf inactive
CNC(C)C(=O)NC(C(=O)NC(C)C(=O)Nc1cccc2ccccc12)C(C)C (stereo not given)	none
COc1ccc(CNC(=O)CC2C[C@H](C(=O)N3CCOCC3)[C@@]3(C)c4[nH]c5ccccc5c4CCN3C2=O)cc1OC (stereo not given in full)	none
Cc1cc(=O)oc2cc(OCC(=O)N3CCN(C(=O)c4ccco4)CC3)ccc12	none
C[C@H](CO)N1C[C@H](C)[C@H](CN(C)S(=O)(=O)c2cccc(C#N)c2)OCc2cnnn2CCCC1=O	none
O=c1c(N2CCOCC2)coc2ccccc12	none
O=C(NCCCN1CCCCC1)C1CCC(CNS(=O)(=O)c2cccc3nsnc23)CC1 (stereo not given)	PLCg1 inh 10 | PLCg1 ctr inactive | PLCbeta3 conf inactive
COc1cccc(S(=O)(=O)N(C)C[C@@H]2OCc3cnnn3CCCC(=O)N([C@H](C)CO)C[C@@H]2C)c1	none
CC(C(=O)N=Nc1c(O)[nH]c2ccccc12)n1cnc2ccccc2c1=O (stereo not given)	PLCg1 inh 10.4, PLCb3 inh 15.7 | PLCg1 ctr inactive | PLCbeta3 conf inactive
N=C1/C(=C\c2ccc(-c3cc(Cl)cc(Cl)c3)o2)C(=O)N=C2SC=C(c3ccccc3)N12	none
CC(C)(C)OC(=O)C[C@@H]1C/C=C\C[C@H](CC(=O)N(CCO)Cc2ccccc2)C(=O)N[C@@H](Cc2c[nH]c3ccccc23)COC1=O	none
Cc1cccc(N(C)C(=O)C2CCCN2S(=O)(=O)c2cccc3nsnc23)c1 (stereo not given)	PLCg1 inh 10.3 | PLCg1 ctr inactive | PLCbeta3 conf inactive
Cc1ccc(CNC(=O)c2cc(-c3ccccc3C)nn2CC2CC(c3cccnc3)=NO2)cc1 (stereo not given)	none
Cc1ccc(NC(=O)COC(=O)COc2cccc3c2OC(C)(C)C3)c(C)c1	none
CC1=[N+]([O-])C(C)(C)CC(C)(C)c2ccccc21	PLCb3 inh 12 | PLCg1 ctr inactive | PLCbeta3 conf inactive
N#CCC(C(=O)c1cccnc1)c1ccccc1 (stereo not given)	PLCb3 inh 11 | PLCg1 ctr inactive | PLCbeta3 conf inactive
CCOc1cc(C2C3=C(CCCC3=O)Nc3nc(C(=O)OC)nn32)ccc1OC (stereo not given)	none
Cc1ccnc(NC(=O)c2ccc(Cl)c(NC(=O)C(C)Oc3ccccc3)c2)c1 (stereo not given)	PLCg1 inh 9.9 | PLCg1 ctr inactive | PLCbeta3 conf inactive
COc1ccc(S[C@]2(C(=O)N3CCOCC3)CC(=O)N(c3ccc(OC)cc3)[C@@H]2c2ccc(OC)cc2)cc1	PLCg1 inh 9.7 | PLCg1 ctr inactive | PLCbeta3 conf inactive
COc1ccc(OCC(=O)NCCC2=CCCCC2)c([N+](=O)[O-])c1	PLCg1 inh 10 | PLCg1 ctr inactive | PLCbeta3 conf inactive
O=C(Nc1cccnc1)c1ccccc1O	none
O=C(NCCc1csc(-c2cccnc2)n1)c1ccc(Cl)cc1	PLCg1 inh 13 | PLCg1 ctr inactive | PLCbeta3 conf inactive
FC(F)(F)c1nc(Oc2ccccc2)c2ccccc2n1	PLCg1 inh 10 | PLCg1 ctr inactive | PLCbeta3 conf inactive
COc1cc(NS(=O)(=O)c2ccc(NC(=S)NC(=O)/C=C/c3ccc(F)cc3)cc2)ncn1	none
CC1Cc2nc(SCC(=O)NCC3CCCO3)n(Cc3ccccc3)c(=O)c2S1 (stereo not given)	PLCg1 inh 9.6 | PLCg1 ctr inactive | PLCbeta3 conf inactive
Cc1cc(NC(=O)c2ccco2)no1	PLCg1 inh 18 | PLCg1 ctr inactive | PLCbeta3 conf inactive
